Experimental data published in PubChem BioAssay AID2108 (National Center for Advancing Translational Sciences (NCATS), 2009).
Inconclusive results are not listed. Active and inactive are the calls of the source. The call rests on the fitted dose curve; in most records, active means well fitted curve in the direction sought with a large enough effect; inconclusive means small, poorly fitted or top-dose-only effect, or effect the other way, or another doubt; inactive means no such curve, though single readings can be large or run the other way.

molecular target: Alpha-galactosidase A (Homo sapiens) (UniProt P06280); test: Confirmation of Inhibitors of Human alpha-Galactosidase Using Spleen Homogenate; details: alpha-galactosidase enzyme activity; series mostly up to 56.2 µM
Outline: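 AC50 values come from Hill-equation fits of normalised 4-methylumbelliferone fluorescence (365/440 nm, read after NaOH/glycine stop). Enzyme source: spleen homogenate; substrate 1 mM final; pH 5.0 citrate buffer; 40 min at 37C; compound titration 0.5 nM–58 uM.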

Chain of Alpha-galactosidase A (Homo sapiens) (P06280 32-429 limits assumed): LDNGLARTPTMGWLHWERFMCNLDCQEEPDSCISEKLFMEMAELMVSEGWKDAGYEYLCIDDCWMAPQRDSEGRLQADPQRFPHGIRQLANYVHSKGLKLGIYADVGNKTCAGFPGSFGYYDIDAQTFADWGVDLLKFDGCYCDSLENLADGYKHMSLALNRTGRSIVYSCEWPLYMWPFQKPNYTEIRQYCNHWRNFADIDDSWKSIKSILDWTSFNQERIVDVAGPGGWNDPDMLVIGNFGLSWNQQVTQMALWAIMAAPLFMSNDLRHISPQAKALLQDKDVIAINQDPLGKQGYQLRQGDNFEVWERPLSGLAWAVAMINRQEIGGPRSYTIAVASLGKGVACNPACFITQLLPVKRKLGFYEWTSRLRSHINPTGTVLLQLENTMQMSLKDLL

outcome, inactive:
COc1cc(NC(=O)CN2CCN(c3ccccc3F)CC2)c(C)cc1[N+](=O)[O-]
COc1ccc(C(=O)N2CCn3c(C)ccc3C2C)cc1 (configuration not stated)
COc1cc([C@@H]2c3cc4c(cc3[C@@H](OC3OC5COC(C)OC5C(O)C3O)[C@H]3COC(=O)[C@H]23)OCO4)cc(OC)c1O (some centres not stated)
CCOc1c(Br)cc(CNc2ccc(N3CCN(C(C)=O)CC3)cc2)cc1OC
CCCCCCc1cc2cc(C(=O)NC)c(=N)oc2cc1O
CCCc1cc(-c2nc(N)ncc2-c2ccc3c(c2)OCCCO3)c(O)cc1OC
CCOc1cc(/C=C2\SC(N)=NC2=O)ccc1O
CCN(CC)S(=O)(=O)c1ccc2c(c1)-c1cc(S(=O)(=O)N(CC)CC)ccc1C2=NNC(N)=S
Cc1ccc(S(=O)(=O)N2CCN(C(=O)C3COc4ccccc4O3)CC2)cc1C (configuration not stated)
O=C(O)c1cc(NCc2c(F)cccc2Cl)ccc1N1CCOCC1
COc1cc(C2C(C(=O)c3ccco3)=C(O)C(=O)N2CC2CCCO2)ccc1O (configuration not stated)
Cc1sc(-c2cc3ccccc3oc2=O)nc1-c1ccc(Cl)cc1
CCNc1sc(C(=O)c2cccs2)c(N)c1-c1nc2ccccc2s1
Nc1nc(C2CC2)c(Sc2sc(N)nc2C2CC2)s1
O=c1cc(-c2ccccc2)[nH]c2[nH]n(-c3ccccc3)c(=O)c12
CCNc1ccc(C2(O)C(=O)c3ccccc3C2=O)cc1
CC(=O)c1cccc(S(=O)(=O)N2CCOCC2)c1
CC(=O)N1CCN(c2ccc(NCc3ccccc3)cc2)CC1
CN1CC=C2C(C#N)=C(N)C(C#N)(C#N)[C@H](c3cccc(Cl)c3)C2C1 (some centres not stated)
COc1ccccc1CNc1ccc(N2CCOCC2)c(C(=O)O)c1
Nc1ccccc1S(=O)(=O)N1CCOCC1
O=C1CC(c2ccccc2)Cc2nc(NCc3ccco3)ncc21 (configuration not stated)
Cc1ccc(N2CC(C(=O)NCc3ccc(C)n3C)CC2=O)cc1 (configuration not stated)
Nc1ccc(S(=O)(=O)N2CCOCC2)cc1
CCOC(=O)Nc1ccc2c(c1)N(C(=O)CN(CC)CC)c1ccccc1CC2
CCOC(=O)Cc1csc(NC(=O)NC2(C(F)(F)F)Oc3cc(Cl)c(Cl)cc3O2)n1
O=C(/C=C/c1ccc(O)c(O)c1)c1ccc(O[C@@H]2O[C@H](CO)[C@@H](O)[C@H](O)[C@H]2O)c(O)c1O
O=C(Nc1nc2c(s1)CN(Cc1ccccc1)CC2)C1CCCC1
Cc1c(OCC(F)(F)F)ccnc1CS(=O)c1nc2ccccc2[nH]1 (configuration not stated)
Cc1ccc(S(=O)(=O)N2CCN(C(=O)CSc3nc4ccccc4c(=O)[nH]3)CC2)c(C)c1
COc1cc(/C=C/c2ccc3ccccc3n2)cc(OC)c1O
O=c1oc2ccc(Br)cc2cc1-c1nc2c(s1)CCc1ccccc1-2
Cn1c(=O)c2c(nc(NCc3ccc4c(c3)OCO4)n2Cc2ccc(F)cc2)n(C)c1=O
COc1ccccc1NC(=O)c1ccc(Br)o1
C=CCn1c2ccccc2c2nnc(SCC(=O)NC(C(=O)OC)C(C)C)nc21 (configuration not stated)
CC(=O)NNc1nc2ccccc2s1
Cc1c(C(=O)NCc2ccccc2F)oc2ccccc12
